Data published in PubChem BioAssay AID1159524 (National Center for Advancing Translational Sciences (NCATS), 2015).
The whole screen tested about 410,000 compounds, of which about 5,100 (1.2%) were called active. Roughly 8% stayed inconclusive and do not appear here. What follows is part of a selection rich in actives, with near analogues and random picks from the rest. A number with no mark means an inactive call. Calls come from the whole dose curve; tested in HEK293T cells.

assay: High Throughput Screening for Foot and Mouth Disease Virus Antivirals; details: FMDV antiviral cell-based qHTS; series mostly up to 57.9 µM; activity change, negative = inhibition: at the top concentration; note: read-out not given here; nearly all actives have a fitted effect of over 45% in size
% is set by controls: 0 for no effect and ±100 for the full control effect; potency is the fitted concentration of half-maximal effect.

| SMILES | activity change, negative = inhibition [%] | Potency |
| --- | --- | --- |
| Cc1cccc(CNc2cc(-c3ccccc3Cl)ncn2)c1 | -5.63 | – |
| CC(C)CCN1C(=O)c2ccc(C(=O)Nc3cccc(S(N)(=O)=O)c3)cc2C1=O | – | 28.2 µM (active) |
| Cc1c(O)cc(O)c2c(=O)c(-c3ccc(O)cc3)coc12 | 3.52 | – |
| CCOC(=O)c1c(C(C#N)C#N)cc(C)nc1C | – | inactive |
| COc1ccc(-c2cc(C(=O)Nc3sc4c(c3C(N)=O)CCCC4)no2)cc1 | 9.76 | – |
| Cn1c(=O)c2c(SCC(=O)NCC3CCCO3)nc(-c3ccccc3F)nc2n(C)c1=O (stereo not given) | -22.6 | – |
| CCOc1cccc(=NC2CCCCC2)c2c(C)[nH]c(C)c12 | – | 28.2 µM (active) |
| COCc1c(C(=O)NC2CCCCC2)cnn1-c1nccc(-c2ccccc2OC)n1 | -1.95 | – |
| CCOC(=O)C1=C(c2ccccc2)Nc2ncnn2C1c1ccc(Cl)cc1 (stereo not given) | -11.9 | – |
| COCc1[nH]nc2c1C(C1C=CCCC1)C(C#N)=C(N)O2 (stereo not given) | – | 31.6 µM (active) |
| O=C(CSc1oc(-c2ccc(F)cc2)nc1S(=O)(=O)c1ccc(Br)cc1)NC1CCCCC1 | -1.69 | – |
| CCc1nccn1S(=O)(=O)c1cc(Br)ccc1Br | -7.35 | – |
| O=C(NC(=S)NC1CCSC1=O)c1ccccc1F (stereo not given) | 48.4 | – |
| COCCn1c(=O)c(C)nc2cnc(N(C)C)nc21 | -13.5 | – |
| CCOC(=O)c1c(NC(=O)c2cc(-c3ccc(Cl)cc3)on2)sc2c1CCCC2 | -19.7 | – |
| CCOc1cc(/C=C(/C#N)c2ccc(Cl)cc2)cc(Cl)c1OCC(=O)O | – | 8.91 µM (active) |
| COc1ccc(-c2cc(C(=O)NCc3cc(OC)c(OC)c(OC)c3)[nH]n2)cc1 | – | inactive |
| COc1ccccc1CNC(=O)c1ccc(Cl)c(S(=O)(=O)N2CCCC2)c1 | -15.1 | – |
| Cc1nc2cnc(Oc3cccc(Cl)c3)nc2n(C2CC2)c1=O | -18.7 | – |
| Cc1no[n+]([O-])c1COc1ccccc1/C=C1\NC(=S)NC1=O | -20.6 | – |
| Cc1n[nH]c(C)c1S(=O)(=O)N1CCCC(C(=O)NCC2COc3ccccc3O2)C1 (stereo not given) | -9.84 | – |
| Cc1ccc(-c2cc(C(=O)N/N=C/C=C/c3ccco3)c3ccccc3n2)cc1C | – | 1.58 µM (active) |

| SMILES | activity change, negative = inhibition [%] | Potency |
| --- | --- | --- |
| CC1Cc2cc(S(=O)(=O)CCC(=O)NCc3ccc(Cl)cc3)ccc2N1C(=O)C1CC1 (stereo not given) | -1.27 | – |
| Cc1csc(-c2coc3cc(O[C@@H]4O[C@H](CO)[C@@H](O)[C@@H](O)[C@H]4O)ccc3c2=O)n1 | 16 | – |
| COCCn1c(=O)c(-c2cc(F)cc(F)c2)nc2cncnc21 | -13.8 | – |
| COc1ccc(/C=C2\NC(=O)[C@@H]3Cc4ccccc4CN3C2=O)cc1 | 28 | – |
| COCC(=O)N1CCC2(CCCN(c3ccccc3)C2)CC1 | 2.27 | – |
| O=C(Nc1cccc(F)c1)N1CC2(CCN(C(=O)c3cnccn3)CC2)C1 | -4.89 | – |
| COc1cccc(N2CCN(S(=O)(=O)c3ccc4c(c3)CCCN4C(C)=O)CC2)c1 | -29.2 | – |
| CN1CCCCCC1C(=O)NCCN1Cc2ccccc2OC(c2ccsc2)C1 (stereo not given) | 0.0789 | – |
| Cc1cccc(N2CCN(C(=O)c3cc4c(=O)[nH]c5ccccc5c4n3C)CC2)c1C | – | 31.6 µM (active) |
| CC(=O)c1c(C)[nH]c(C(=O)OCC(=O)NCCC(C)C)c1C | -26.4 | – |
| O=C(Nc1cccc(F)c1)N1CCC2(CC1)CCN(S(=O)(=O)c1ccccc1)CC2 | -26.8 | – |
| COC(C[C@@H]1O[C@@H]1C(=O)[C@H](C)OCc1ccccc1)OC | -10.1 | – |
| Cc1c(C(=O)NCC2CCCN(C)C2)cnn1-c1nccc(-c2ccco2)n1 (stereo not given) | -4.89 | – |
| COc1ccc(CN(C)CCn2cc(C(=O)N3CCSCC3)nn2)cc1C | -5.81 | – |
| O=C(Nc1ccc(F)cc1)C1CCCN(S(=O)(=O)c2ccc(-n3cnnn3)cc2)C1 (stereo not given) | -27.8 | – |
| CCc1nc2c(OCc3cccc(OC)c3)cccn2c1N(C)C(=O)C(C)C | -16.8 | – |
| Fc1ccc2[nH]c3c(N4CCN(Cc5ccc6c(c5)OCO6)CC4)ncnc3c2c1 | – | 6.31 µM (active) |
| Oc1ccc(-c2c(-c3ccccc3)nn3c(C(F)(F)F)cc(C(F)(F)F)nc23)cc1 | -10.1 | – |
| CCN(CC(=O)NC1CCS(=O)(=O)C1)S(=O)(=O)c1ccccc1 (stereo not given) | -18.6 | – |
| COC(=O)c1c(OCc2ccc(F)cc2)cc(=O)n2c1CCN(Cc1ccc3cccnc3c1)CC2 | -8.63 | – |
| CCc1ccccc1OCCSc1nc(-c2cccs2)nc2cc(=O)[nH]n12 | -15.2 | – |
| CC(C)(C)c1ccc(Oc2ccc(N)cc2)cc1 | – | 2.51 µM (active) |

| SMILES | activity change, negative = inhibition [%] | Potency |
| --- | --- | --- |
| Cn1cc(-c2nc3cnc(N4CCNCC4)nc3n(CCc3ccccc3)c2=O)c2ccccc21 | -24.2 | – |
| CCCCCCCCCCCCn1ccc(=N)cc1 | – | 17.8 µM (active) |
| Cc1ccc(-c2nc(S(=O)(=O)c3ccc(C)cc3)c(N3CCCCCC3)o2)cc1 | 45.5 | – |
| COc1ccc(C2=Nc3cc(C)ccc3OC2)cc1 | – | 14.1 µM (active) |
| CS(=O)(=O)N1CCC2(CCN(c3ccncc3)CC2)CC1 | -17.3 | – |
| O=c1c(-c2cccs2)nc2cnc(Oc3ccccc3)nc2n1-c1ccccc1 | 0.49 | – |
| Cc1cccc(-n2c(SCC(N)=O)nc3c(c2=O)C2(CCCCC2)Cc2ccccc2-3)c1 | – | 14.1 µM (active) |
| NCCC(=O)c1ccccc1N | -2.35 | – |
| N#Cc1ccc(CN2CCCC3(CCN(C(=O)c4ccco4)CC3)C2)cc1 | -10.4 | – |
| COc1ccc(OC)c(NC(=O)c2ccc3c(c2)C(=O)N(c2ccc(OC(C)=O)cc2)C3=O)c1 | -19.4 | – |
| CCOc1ccc(NC(=O)CN(Cc2ccccc2)S(=O)(=O)c2ccc(Cl)cc2)cc1 | 5.09 | – |
| COc1cccc(CNC(=O)Cn2c(=O)c3cccn3c3ccc(F)cc32)c1OC | -21.5 | – |
| Cc1ccc(OCCSc2nc(C)c(Cc3ccccc3)c(=O)[nH]2)cc1 | -10.9 | – |
| CC(O)[C@@H](N)C(=O)O (stereo not given in full) | -4.38 | – |
| COC(C[C@H](O)CC(=O)[C@@H](C)OCc1ccccc1)OC | -7.66 | – |
| CC(C)N1C[C@@H](NCc2ccccc2O)C[C@H]1C(=O)N1CCN(c2cccc(C(F)(F)F)c2)CC1 | -12.8 | – |
| COc1cc(OC)cc(C(=O)Nc2ccc3nc(Nc4cccc(C(F)(F)F)c4)cc(C)c3c2)c1 | -14.2 | – |
| CN1C(=O)c2ccc(NC(=O)c3c(F)c(F)c(F)c(F)c3F)cc2C1=O | -29.8 | – |
| COc1ccc(CS(=O)/C(Cl)=C(/Cl)C(=O)Nc2ccc(OC)nc2)cc1 (stereo not given) | – | 5.62 µM (active) |
| O=C(Cn1nnc(-c2ccccc2)n1)NC(=O)NC1CCCC1 | -9.99 | – |
| COc1ccccc1CNC(=O)C(=O)NCC(c1cccs1)S(=O)(=O)c1cccs1 (stereo not given) | -28.5 | – |
